Screens (PubChem)
This is a sample that favours compounds with a hit; in the whole collection about 19% have one here.
HT1080NT lethal – kills 2HG-producing HT-1080-NT fibrosarcoma cells. HT-1080-NT fibrosarcoma viability, CellTiter-Glo ATP luminescence, 48 h. Potency, µM (titrated, usually from 46.1 µM), usual class: cytotoxic. 360,000 compounds, 1.6% hits;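 note: NT is the 2HG producing partner of a matched IDH1 knockdown line; nearly all actives have a fitted effect of over 55% in size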
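Luminescent CellTiter-Glo readout after 48 hours of compound exposure at 37 degrees C defined viability of HT-1080-NT cells. Activity was normalized to DMSO wells and cell-free media wells; concentration-response curves were fitted and assigned curve classes.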
IL-1B inflam inh – inflammasome signaling inhibition, IL-1 beta readout; THP-1 LPS/ATP IL-1B secretion, AlphaLISA, 16 h; active compounds read low; activity change, % at 57.5 µM; 360,000 compounds, 4.7% hits; AID 743279; in the data active = activity change below about -50%; inconclusive = mostly about -30% to -49%
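THP-1 cells pretreated 1 hr with compounds (up to 57.5 uM final), then stimulated with LPS (250 ng/mL final) plus ATP (1.25 mM final); secreted IL-1B measured by AlphaLISA after 16 hr, decreased signal indicating inhibition.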
DT40 TDP1 CPT – DT40-hTDP1 cell growth loss with CPT. chicken DT40 Tdp1-/-;hTDP1 cells + 20 nM CPT, ATP luminescence, 48 h. Potency, µM (doses to about 46.2 µM), most hits filed as inhibitors. 420,000 compounds, 12% hits; note: nearly all actives have a fitted effect of over 55% in size
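Chicken DT40 Tdp1-/- cells stably complemented with human TDP1 were seeded at 400 cells/well in medium containing 20 nM camptothecin, exposed to pin-transferred compounds, and grown at 37 °C for at least 48 hr. Viability was read as ATP luminescence.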
DT40 TDP1 no CPT – qHTS for Inhibitors of human tyrosyl-DNA phosphodiesterase 1 (TDP1): qHTS in cells in absence of CPT; DT40 Tdp1-/- hTDP1 cells, no CPT, ATP luminescence, 48 h; Potency, µM (doses to about 46.2 µM), most hits filed as inhibitors; 420,000 compounds, 15% hits; note: nearly all actives have a fitted effect of over 55% in size
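Chicken DT40 Tdp1-/- cells complemented with human TDP1, screened without camptothecin (DMSO vehicle only), 400 cells/well. Compounds pin-transferred, cells incubated at 37 °C for at least 48 hr. Growth read as ATP-dependent luminescence (CellTiter-Glo, 30 min at RT).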
HT1080 IDH1KD tx – HT-1080 IDH1 knockdown cell toxicity (counter line); HT-1080 IDH1 knockdown viability, ATP luminescence, 48 h; Potency, µM (top dose mostly 46.1 µM), actives largely listed as cytotoxic; 360,000 compounds, 2% hits; AID 686971
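Knockdown cells (IDH1KD HT-1080) received compounds 2 h after plating at 750 cells/well and were kept 48 h at 37 °C in 5% FBS RPMI. A CellTiter-Glo luminescence read gave % activity for curve fitting.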
Numbers stand for hits; i = inactive; ? = inconclusive; nt = no result shown; [ ] = remark or other dose. Unless noted, calls come from the whole dose curve; as a rule, active = well fitted curve in the direction sought with a large enough effect; inconclusive = small, poorly fitted or top-dose-only effect, or another doubt; inactive = no such curve, though single readings can be large; an effect the other way counts as inactive or inconclusive.

SMILES | HT1080NT lethal | IL-1B inflam inh | DT40 TDP1 CPT | DT40 TDP1 no CPT | HT1080 IDH1KD tx
COc1ccccc1N1CCN(C(CNS(=O)(=O)c2ccc(C)cc2)c2cccnc2)CC1 (stereo not drawn) | i | i | ? | 7.31µM | i
CCOC1=C2CN(S(=O)(=O)c3ccc(C)cc3)[C@H](c3ccccc3)C[C@@H]2N(S(=O)(=O)c2ccc(C)cc2)[C@H](c2cccs2)C1 | i | i | i | i | i
CN(CCc1ccccc1)C(c1ccnc2ccccc12)c1nnnn1-c1ccc2c(c1)OCCO2 (stereo not drawn) | ? | i | ? | 16µM | ?
COC(=O)[C@]1(CC(C)C)N[C@H](c2ccc(-c3ccc(C(C)=O)cc3)cc2)[C@@H]2C(=O)N(C)C(=O)[C@@H]21 | i | i | i | ? | i
O=C(Nc1cccnc1)Nc1cc(Cl)cc(Cl)c1 | i | -100.9 | 10.3µM | 23.1µM | i
CCOc1cc(N2CCOCC2)c(OCC)cc1NC(=O)c1ccc(OC)c(S(=O)(=O)N2CCOCC2)c1 | i | i | i | ? | i
Cc1cnc(C(=O)OCC(=O)NC(C)CCc2ccccc2)cn1 (stereo not drawn) | i | i | i | i | i
COc1ccc(C(=O)N2CCC(O)(c3ccc(Cl)cc3)CC2)cc1OC | i | i | i | i | i
COc1ccc(NS(=O)(=O)c2cccc(C(=O)NCC(c3ccc(OC)cc3)N3CCCC3)c2)cc1 (stereo not drawn) | ? | ? | 13µM | ? | ?
CN(CC(=O)Nc1cccc(F)c1)C(=O)CC1CCCCC1 | i | i | i | i | i
CCN1CCN(C(=O)c2cc(COc3ccc(F)c(F)c3)on2)[C@@H](C)C1=O | i | i | 15µM | 21µM | i
O=C(Nc1sc2c(c1C(=O)NCC(O)CO)CCCC2)c1ccccc1 (stereo not drawn) | i | i | i | i | i
NC(=O)CC(NC(=O)Cc1cccc2ccccc12)c1ccc(N2CCN(c3ccccn3)CC2)c([N+](=O)[O-])c1 (stereo not drawn) | i | i | ? | i | i
CC(C)(C)CC(=O)NC(=S)NCCc1ccccc1 | ? | i | i | i | 10µM
O=C(Cn1c2ccccc2c(=O)c2ccccc21)N/N=C/c1ccc(N2CCCC2)c([N+](=O)[O-])c1 | i | i | 18.4µM | ? | i
CCn1cc(C(=O)O)c(=O)c2cc(F)c(N3CCN(C(=S)NC(=O)c4ccc(F)cc4)CC3)cc21 | i | i | ? | ? | i
CCn1cc(C2=NC(CC(C)C)CO2)c2ccccc21 (stereo not drawn) | i | ? | ? | 14.6µM | i
COC(=O)c1nc2n(n1)C(c1cc(OC)ccc1OC)C(C(=O)OC1CCCCC1)=C(C)N2 (stereo not drawn) | i | i | i | i | i
O=C(Cn1cncn1)NCC1Cc2cc(-c3ccsc3)cc(Cl)c2O1 (stereo not drawn) | nt | nt | i[9.04 µM] | i | nt
COCC1CCCN(C(=O)c2ccc3oc(Cc4ccc(Cl)cc4)nc3c2)C1 (stereo not drawn) | i | i | 23.1µM | 8.2µM | i
CSc1ncnc2c1cnn2-c1ccc(C)cc1C | i | i | i | ? | i
COc1ccc(S(=O)(=O)N2CCC(C(=O)NN3CCCCC3)CC2)cc1OC | i | i | i | i | i
C=C(C)c1ccccc1 | ? | i | i | i | i
CCOc1ccc2nc(C)cc(Nc3cccc([N+](=O)[O-])c3)c2c1 | i | -117.9 | 3.26µM | 11.6µM | 18.4µM
Cc1ccc(C(=O)/C=C/c2ccc3c(c2)OCO3)o1 | ? | -50 | 18µM | 21µM | ?
SMILES | HT1080NT lethal | IL-1B inflam inh | DT40 TDP1 CPT | DT40 TDP1 no CPT | HT1080 IDH1KD tx
Cc1ccc(CN2CCOc3ccc(CN4CCC(O)(c5cccnc5)CC4)cc3C2)cc1C | nt | nt | i[9.04 µM] | 18µM | nt
COc1ccc(CCNc2ccc(C(CC(N)=O)NC(=O)c3ccc(Br)cc3)cc2[N+](=O)[O-])cc1 (stereo not drawn) | ? | i | 23µM | 16µM | i
CN(C)c1ccc(/C=C/c2cc(Cl)nc3ccccc23)cc1 | nt | nt | ? | i | nt
CCN(CC)S(=O)(=O)c1ccc2c(c1)nc(SCc1nc3ccsc3c(=O)[nH]1)n2CC | i | i | i | ? | i
CCC(C)n1nnc2c(=O)oc3ccccc3c21 (stereo not drawn) | i | i | i | i | i
Cc1ccc(-c2nnc(SCC(=O)c3ccc(Cl)cc3)n2-c2ccccc2)cc1 | nt | nt | 4.61µM | 8.2µM | nt
C=C(C)c1nc(Oc2ccccc2)nc(Oc2ccccc2)n1 | ? | -100 | 7.3µM | 6.5µM | ?
COc1ccc(N2CC(C(=O)Nc3cc(C(F)(F)F)ccc3N3CCCC3)CC2=O)c(OC)c1 (stereo not drawn) | 21µM | i | ? | 23µM | 21µM
CCCCN1C(=O)NC2NC(=O)NC21 (stereo not drawn) | i | -91.7 | i | i | i
CCC(CO)Nc1ncnc2c1cnn2-c1ccc(C)cc1 (stereo not drawn) | nt | nt | i | i | nt
CC(C)(C)NC(=O)C1C(c2ccccc2)=Nc2ccccc2N1C(=O)c1ccc(C(F)(F)F)cc1 (stereo not drawn) | i | i | ? | 16µM | i
Cc1nc([N+](=O)[O-])c(Sc2nc3ccccc3n2C)n1Cc1ccccc1 | i | -105.0 | ? | 5.17µM | ?
CC(C)(C)c1ccc(CC(=O)N2CCC2(C)C(=O)Nc2ccc3[nH]ncc3c2)cc1 (stereo not drawn) | i | i | 15µM | 9.2µM | i
CCOc1cc2c(cc1OCC)C(CC(=O)OC)N(C(=O)Nc1cc(C)cc(C)c1)CC2 (stereo not drawn) | nt | nt | i | i | nt
CN(C)S(=O)(=O)c1cccc(NC(=O)/C=C/c2ccc(S(=O)(=O)N3CCOCC3)cc2)c1 | i | i | 15µM | 18µM | i
O=Nc1nc2ncccn2c1-c1ccccc1 | i | -83.6 | 0.092µM | 0.517µM | 11.6µM
CCOc1ccc(N(CC(=O)Nc2ccccc2)S(C)(=O)=O)cc1 | i | i | i | i | i
CCn1c(SCC(=O)N2CCOCC2)nc2sc3c(c2c1=O)CCCC3 | i | i | ? | 18.4µM | i
CC(C)OC(=O)c1cc(NC(=S)Nc2ccc([N+](=O)[O-])cc2)cc(C(=O)OC(C)C)c1 | ? | -101 | 9.2µM | 12µM | 21µM
CN(Cc1c(C(=O)N/N=C/c2ccc(O)cc2)nnn1-c1nonc1N)c1ccccc1 | i | i | i | i | i
Cc1ccccc1C(=O)Oc1ccc2ccc(O)cc2c1 | i | i | i | i | i
NCC(O)(c1ccc(Cl)cc1)c1ccc(Cl)cc1 | i | -56.1 | 16.4µM | 10.3µM | i
COc1ccc(C2CC(c3cccs3)=NN2S(C)(=O)=O)cc1 (stereo not drawn) | i | i | i | i | i
CCc1ccc(CN(C)C(=O)c2ccc3c(c2)OCCO3)cc1 | i | i | i | i | i
CCCNC(=S)Nc1ccc(Oc2ccccc2)cc1 | 16µM | i | ? | 16µM | 14µM
SMILES | HT1080NT lethal | IL-1B inflam inh | DT40 TDP1 CPT | DT40 TDP1 no CPT | HT1080 IDH1KD tx
O=C(Nc1ccc(S(=O)(=O)N2CCCCC2c2cccnc2)cc1)c1ccc(F)cc1 (stereo not drawn) | nt | nt | 23.1µM | 18.4µM | nt
CC(=O)Nc1ccc(NC(=O)c2ccc3sc([C@H]4C[C@H](O)[C@@H](CO)O4)nc3c2)cc1 | i | i | i | i | i
c1ccc(C[n+]2cccc3c4ccccc4ccc32)cc1 | ? | -60 | 3.7µM | 3.7µM | ?
COCCn1c(C(C)C)nc2ccccc21 | i | i | i | i | i
Cn1c(=O)c2c(nc3n(-c4ccc(O)cc4)c(-c4ccc(Br)cc4)cn23)n(C)c1=O | nt | nt | i | i | nt
CC(Sc1nc(NCc2ccccc2)nc(N2CCOCC2)n1)C(=O)Nc1ccccc1 (stereo not drawn) | i | i | ? | 21µM | i
O=c1[nH]c(/C=C/c2cccc3ccccc23)nc2ccccc12 | i | i | ? | ? | i
